Test results as given in PubChem BioAssay (NCATS).
Results filed as inconclusive are left out. Unmarked numbers belong to inactive results. Calls follow the shape of the dose curve; as a rule, active = well fitted curve in the direction sought with a large enough effect; inconclusive = small, poorly fitted or top-dose-only effect, or another doubt; inactive = no such curve, though single readings can be large; an effect the other way counts as inactive or inconclusive. Numbered stars: 1 amine (or outer) side, 2 acyl side, 3 side chain; on linkers, the order of the positions; unused ones are H or OH. Bridge positions count the residues as written; N and C are the ends. Square brackets hold non-standard residues; d marks the D form. Peptide text beside a SMILES is read from it. I, II: the chains in the order shown. Actinocin(9to1) = Cc1c2oc3c(C)ccc(C(=O)[*:1])c3nc-2c(C(=O)[*:2])c(N)c1=O; NMeV = CN[C@H](C(=O)O)C(C)C; Sar = CNCC(=O)O

Biological target: Protein phosphatase 1D (Homo sapiens) (UniProt O15297)
Assay: Rhodamine-PBP qHTS Assay for Modulators of WT P53-Induced Phosphatase 1 (WIP1) (AID 1347425); also: % of control where 0% means no effect
Details: recombinant WIP1, Rhodamine-PBP phosphate fluorescence, real-time; series mostly up to 57.5 µM; activity change, negative = inhibition: at the top concentration
Summary of the method: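 The read-out is the change in Rhodamine-PBP fluorescence (f1 - f0, ex 525/em 598 nm) as Pi is released, read each minute for 11 min. Final reaction: 5 nM WIP1, 10 uM phosphopeptide VEPPL-pS-QETFS, 10 uM Rh-PBP, 50 mM Tris-HCl pH 7.5, 30 mM MgCl2. Compound was preincubated with enzyme for 1 hour at room temperature.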

Chain of Protein phosphatase 1D (Homo sapiens) (O15297 whole entry, looked up): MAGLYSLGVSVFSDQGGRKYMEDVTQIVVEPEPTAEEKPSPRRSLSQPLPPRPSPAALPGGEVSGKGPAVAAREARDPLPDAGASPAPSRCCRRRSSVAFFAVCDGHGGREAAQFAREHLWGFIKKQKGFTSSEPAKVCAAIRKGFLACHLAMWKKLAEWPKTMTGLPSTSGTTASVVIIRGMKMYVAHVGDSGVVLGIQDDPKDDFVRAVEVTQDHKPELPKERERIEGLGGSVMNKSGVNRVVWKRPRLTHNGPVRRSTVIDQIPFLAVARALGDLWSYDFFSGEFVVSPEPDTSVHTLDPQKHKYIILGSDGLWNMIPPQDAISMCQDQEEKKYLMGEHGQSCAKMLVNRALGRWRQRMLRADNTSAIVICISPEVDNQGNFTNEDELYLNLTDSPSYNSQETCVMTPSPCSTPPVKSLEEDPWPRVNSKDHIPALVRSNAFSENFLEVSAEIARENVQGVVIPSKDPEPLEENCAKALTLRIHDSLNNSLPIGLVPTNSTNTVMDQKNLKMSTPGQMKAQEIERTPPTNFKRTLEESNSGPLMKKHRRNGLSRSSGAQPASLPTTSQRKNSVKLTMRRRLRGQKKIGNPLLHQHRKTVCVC

Q: With `CCOC(=O)/C=C(C)/C=C/C=C(C)/C=C/c1c(C)cc(OC)c(C)c1C` as the molecule, how does the “activity change, negative = inhibition” value read?
A: 7.93%

Q: Which “activity change, negative = inhibition” value does the source give for `C[C@H](CCC(=O)O)[C@H]1CC[C@H]2[C@@H]3C(=O)C[C@@H]4CC(=O)CC[C@]4(C)[C@H]3CC(=O)[C@]12C` here?
A: 6.33%

Q: With `COC1=CC(=O)C[C@@H](C)[C@]12Oc1c(Cl)c(OC)cc(OC)c1C2=O` as the molecule, how does the “activity change, negative = inhibition” value read?
A: 5.48%

Q: Which “activity change, negative = inhibition” value does the source give for `O=C(Nc1ccc(Cl)c(Cl)c1)C1CC1` here?
A: 18%

Q: For `CC[N+](CC)(CCNC(=O)C(=O)NCC[N+](CC)(CC)Cc1ccccc1Cl)Cc1ccccc1Cl`, which “activity change, negative = inhibition” value is on record?
A: -7.57%

Q: With `CC(=O)Oc1ccc2c(c1)CC[C@@H]1[C@@H]2CC[C@]2(C)[C@@H](O)CC[C@@H]12` as the molecule, how does the “activity change, negative = inhibition” value read?
A: -13.6%

Q: With `CCN(CC)C(=O)N1CCN(C)CC1` as the molecule, how does the “activity change, negative = inhibition” value read?
A: -11%

Q: For `OC[C@H]1O[C@H](O[C@]2(CCl)O[C@H](CCl)[C@@H](O)[C@@H]2O)[C@H](O)[C@@H](O)[C@H]1Cl`, which “activity change, negative = inhibition” value is on record?
A: 12.1%

Q: With `Cc1c(C)n(CCN(C)C)c2ccc(C(=O)OCCN(C)C)cc12` as the molecule, how does the “activity change, negative = inhibition” value read?
A: -5.2%

Q: With `C[C@]12CC[C@@H]3c4ccc(O)cc4CC[C@H]3[C@@H]1C[C@@H](O)[C@@H]2O` as the molecule, how does the “activity change, negative = inhibition” value read?
A: 4.7%

Q: For `COc1cc2c(cc1OC)C(C(C(=O)N(CCc1ccc(OC)c(OC)c1OC)CCc1ccc(OC)c(OC)c1OC)c1ccccc1)=NCC2` (stereo not given), which “activity change, negative = inhibition” value is on record?
A: -6.14%

Q: With `CCOc1ccc(Cc2nccc3cc(OCC)c(OCC)cc23)cc1OCC` as the molecule, how does the “activity change, negative = inhibition” value read?
A: 37.6%

Q: With `O=C1[C@H]2CCCC[C@H]2C(=O)N1CCCCN1CCN(c2nsc3ccccc23)CC1` as the molecule, how does the “activity change, negative = inhibition” value read?
A: -17.3%

Q: With `C[C@]12CCC(=O)C=C1CC[C@H]1[C@@H]3CC[C@](O)(C(=O)CO)[C@@]3(C)C[C@H](O)[C@@]12F` as the molecule, how does the “activity change, negative = inhibition” value read?
A: 14.3%

Test system: not listed separately
Assay: Primary qHTS for inhibitors of La Crosse Virus (LACV) - induced cell death in SH-SY5Y cells (AID 1508616);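 also: top concentration of the series differs between compounds; 0% = infected DMSO wells and 100% = uninfected DMSO wells; higher means more rescue of cells from virus-induced death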
Details: SH-SY5Y LACV cytopathicity rescue, ATP luminescence, 6 d; series mostly up to 4.29 µM; activity change: at the top concentration
Summary of the method: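 Rescue of virus-induced death was read as ATPLite luminescence after 6 days at 37C, scaled between DMSO wells with LACV and without virus. Cells were SH-SY5Y, 6000/well, infected at 0.01 MOI after compound addition.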

Q: Which “activity change” value does the source give for `CCCCCCCCCCOCC(O)CN` (stereo not given) here?
A: -5.63%

Q: For `C[C@]12CCC(=O)C=C1[C@@H]1C[C@@H]1[C@H]1[C@@H]3[C@@H]4C[C@@H]4[C@@]4(CCC(=O)O4)[C@@]3(C)CC[C@@H]12`, which “activity change” value is on record?
A: 6.49%

Q: For `CC(C)NC[C@@H](O)COc1cccc2ccccc12`, which “activity change” value is on record?
A: 3.25%

Q: With `COc1cccc(CCc2ccccc2OCC(CN(C)C)OC(=O)CCC(=O)O)c1` (stereo not given) as the molecule, how does the “activity change” value read?
A: -22.4%

Q: For `CN(C(=O)CN(CCO)CC(=O)N(C)C(C)(C)Cc1ccccc1)C(C)(C)Cc1ccccc1`, which “activity change” value is on record?
A: 88.7%

Q: Which “activity change” value does the source give for `O=C(Nc1ccc(Oc2ccc(Cl)cc2)c(Cl)c1)c1cc(I)cc(I)c1O` here?
A: 15.6%

Q: Which “activity change” value does the source give for `CCCCCCCCCCCCCCCC[N+](C)(C)CCN(Cc1ccc(OC)cc1)c1ncccn1` here?
A: 19%

Q: With `Oc1c(Cl)cc(Cl)cc1Sc1cc(Cl)cc(Cl)c1O` as the molecule, how does the “activity change” value read?
A: 2.94%

Q: For `CC(C)(C)CC(C)(C)c1ccc(OCCOCC[N+](C)(C)Cc2ccccc2)cc1`, which “activity change” value is on record?
A: 5.08%

Q: For `COc1ccc(/C=C/C(=O)c2ccc(OC)cc2OC)cc1`, which “activity change” value is on record?
A: 7.45%

Q: For `CCCOC(C(=O)OC1CCN(C)CC1)(c1ccccc1)c1ccccc1`, which “activity change” value is on record?
A: -9.92%

Q: With `Cc1ccc(Nc2c(F)cccc2Cl)c(CC(=O)O)c1` as the molecule, how does the “activity change” value read?
A: -2.77%

Q: Which “activity change” value does the source give for `C[n+]1c2cc(N)ccc2cc2ccc(N)cc21` (tested in a mixture with another compound) here?
A: -14.4%

Q: With `COc1ccc(OC)c(C(O)CNC(=O)CN)c1` (stereo not given) as the molecule, how does the “activity change” value read?
A: -8.02%

Q: For `C[C@H]1C[C@H]2[C@@H]3CCC4=CC(=O)C=C[C@]4(C)[C@@]3(Cl)[C@@H](O)C[C@]2(C)[C@@]1(O)C(=O)CO`, which “activity change” value is on record?
A: 42.8%

Q: With `CC1=C(C(=O)OC(C)C)C(c2cccc([N+](=O)[O-])c2)C(C(=O)OC2CN(C(c3ccccc3)c3ccccc3)C2)=C(N)N1` (stereo not given) as the molecule, how does the “activity change” value read?
A: 16.5%

Q: Which “activity change” value does the source give for `Cc1c2oc3c(C)ccc(C(=O)N[C@@H]4C(=O)N[C@H](C(C)C)C(=O)N5CCC[C@H]5C(=O)N(C)CC(=O)N(C)[C@@H](C(C)C)C(=O)O[C@@H]4C)c3nc-2c(C(=O)N[C@@H]2C(=O)N[C@H](C(C)C)C(=O)N3CCC[C@H]3C(=O)N(C)CC(=O)N(C)[C@@H](C(C)C)C(=O)O[C@@H]2C)c(N)c1=O` (I: T[dV]P[Sar][NMeV] / II: T[dV]P[Sar][NMeV]; ester I:1-I:C, II:1-II:C; linker I:N-II:N via Actinocin(9to1)) here?
A: 10.9%

Q: Which “activity change” value does the source give for `CC(C)(C)NC(=O)[C@@H]1CN(Cc2cccnc2)CCN1C[C@@H](O)C[C@@H](Cc1ccccc1)C(=O)N[C@H]1c2ccccc2C[C@H]1O` here?
A: 24.8%

Q: For `Oc1ccc(Cl)cc1Sc1cc(Cl)ccc1O`, which “activity change” value is on record?
A: -1.71%

Q: With `CCC(=O)c1c(O)cc(O)cc1O` as the molecule, how does the “activity change” value read?
A: 12.1%

Q: For `COc1ccc(CN2CCN(C(c3ccc(F)cc3)c3ccc(F)cc3)CC2)c(OC)c1OC`, which “activity change” value is on record?
A: 3.75%

Q: With `COc1cc(NS(C)(=O)=O)ccc1Nc1c2ccccc2nc2ccccc12` as the molecule, how does the “activity change” value read?
A: -95% [at 9.63 µM]

Q: Which “activity change” value does the source give for `CCOC(=O)/C=C(C)/C=C/C=C(C)/C=C/c1c(C)cc(OC)c(C)c1C` here?
A: 19.6%

Q: For `C[C@H](CCC(=O)O)[C@H]1CC[C@H]2[C@@H]3C(=O)C[C@@H]4CC(=O)CC[C@]4(C)[C@H]3CC(=O)[C@]12C`, which “activity change” value is on record?
A: 24.1%

Q: Which “activity change” value does the source give for `COC1=CC(=O)C[C@@H](C)[C@]12Oc1c(Cl)c(OC)cc(OC)c1C2=O` here?
A: 0.839%

Q: Which “activity change” value does the source give for `O=C(Nc1ccc(Cl)c(Cl)c1)C1CC1` here?
A: 27.4%

Q: Which “activity change” value does the source give for `CC[N+](CC)(CCNC(=O)C(=O)NCC[N+](CC)(CC)Cc1ccccc1Cl)Cc1ccccc1Cl` here?
A: -5.94%

Q: Which “activity change” value does the source give for `CC(=O)Oc1ccc2c(c1)CC[C@@H]1[C@@H]2CC[C@]2(C)[C@@H](O)CC[C@@H]12` here?
A: -8.34%

Q: With `CCN(CC)C(=O)N1CCN(C)CC1` as the molecule, how does the “activity change” value read?
A: 15.2%

Q: For `OC[C@H]1O[C@H](O[C@]2(CCl)O[C@H](CCl)[C@@H](O)[C@@H]2O)[C@H](O)[C@@H](O)[C@H]1Cl`, which “activity change” value is on record?
A: 7.33%

Q: For `Cc1c(C)n(CCN(C)C)c2ccc(C(=O)OCCN(C)C)cc12`, which “activity change” value is on record?
A: -22.8%

Q: For `C[C@]12CC[C@@H]3c4ccc(O)cc4CC[C@H]3[C@@H]1C[C@@H](O)[C@@H]2O`, which “activity change” value is on record?
A: 4.53%

Q: Which “activity change” value does the source give for `COc1cc2c(cc1OC)C(C(C(=O)N(CCc1ccc(OC)c(OC)c1OC)CCc1ccc(OC)c(OC)c1OC)c1ccccc1)=NCC2` (stereo not given) here?
A: 23.2%

Q: With `CCOc1ccc(Cc2nccc3cc(OCC)c(OCC)cc23)cc1OCC` as the molecule, how does the “activity change” value read?
A: 46%

Q: Which “activity change” value does the source give for `O=C1[C@H]2CCCC[C@H]2C(=O)N1CCCCN1CCN(c2nsc3ccccc23)CC1` here?
A: -3.88%

Q: With `C[C@]12CCC(=O)C=C1CC[C@H]1[C@@H]3CC[C@](O)(C(=O)CO)[C@@]3(C)C[C@H](O)[C@@]12F` as the molecule, how does the “activity change” value read?
A: 0.494%
